The list is not random: actives were taken first. Their share in the collection is about 4.2%.
NALP3 yeast inh – blocks the NALP3 inflammasome reconstituted in yeast; AID 2825; Yeast reconstituted NLRP3/ASC/caspase-1, beta-gal luminescence, 24 h; 330,000 compounds, 0.39% hits; inhibition, % at 10 µM;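 active means inhibition of 50% or more; inactive means inhibition below 50%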
NALP1 inh – blocks the NALP1 inflammasome reconstituted in yeast; S. cerevisiae NALP1/ASC/caspase-1 growth, X-gal OD620, 72 h; inhibition, % at 10 µM; 280,000 compounds, 0.61% hits; in the data active means inhibition mostly above about 24%, no sharp cut-off; inactive means mostly below about 32%
tim10-1 inh – growth inhibitors of tim10-1 mutant yeast. AID 463190. S. cerevisiae tim10-1 ts strain growth, BacTiter-Glo, 24 h. 330,000 compounds, 2.2% hits. inhibition, % at 20 µM;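 active means inhibition of at least 40%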;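 further: mutant grown at 25 °C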
V-ATPase pHluor – alters yeast V-ATPase proton transport | 350,000 compounds, 0.37% hits | S. cerevisiae, pHLuorin cytosolic pH fluorescence | AID 504577 | response, % at 10 µM; in the data active means response mostly above about 7.3%, no sharp cut-off; inactive means mostly below about 5.4%; further: actives read high
tim23-1 inh – growth inhibitors of tim23-1 mutant yeast | S. cerevisiae tim23-1 growth, BacTiter-Glo luminescence, 24 h | inhibition, % at 20 µM | 330,000 compounds, 1.3% hits;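 active means growth inhibition of the mutant yeast at or above 50%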;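 further: temperature-sensitive mutant grown at 25 °C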
TIM10 inh – growth inhibitors of TIM10 yeast strain; S. cerevisiae TIM10 strain growth, BacTiter-Glo luminescence, 24 h; inhibition, % at 10 µM; 330,000 compounds, 1.4% hits; AID 463195;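 active means inhibition of 40% or more at the single tested concentration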;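 further: wild-type TIM10 isogenic control strain grown at permissive 25 °C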
tim10-1 conf – confirmation of tim10-1 mutant yeast growth inhibitors | S. cerevisiae tim10-1 ts strain growth, BacTiter-Glo, 24 h | shares compounds with tim10-1 inh | 7,400 compounds, 56% hits | inhibition, % at 20 µM;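 active means inhibition of yeast growth at or above a set limit in either of two repeat tests at 20 µM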;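 further: tim10-1 mutant grown at permissive 25 °C to find synthetic lethal compounds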
tim10 confirm – confirmation of TIM10 yeast growth inhibitors | S. cerevisiae tim10 strain growth, BacTiter-Glo luminescence, 24 h | AID 463215 | shares compounds with TIM10 inh | 4,600 compounds, 63% hits | inhibition, % at 10 µM;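 active means inhibition of yeast growth at or above a set limit in either of two replicates at 10 µM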; further: this counterscreen used the strain with wild-type TIM10
Numbers stand for hits; i = inactive; nt = not tested or not shown.

SMILES	NALP3 yeast inh	NALP1 inh	tim10-1 inh	V-ATPase pHluor	tim23-1 inh	TIM10 inh	tim10-1 conf	tim10 confirm
O=C(O)CCC(=O)Nc1ccc(N=Nc2ccccc2)cc1	nt	i	nt	i	nt	nt	nt	nt
O=C(OCCNc1ncc(C(F)(F)F)cc1Cl)c1ccc(S(=O)(=O)N2CCOCC2)cc1	i	i	i	i	i	i	nt	nt
COCn1c(=O)c2c(nc(SC3=NCCS3)n2Cc2ccccc2C)n(COC)c1=O	i	i	47.1	i	i	42.8	i	35.0
O=C(Nc1ccccc1N1CCOCC1)c1ccc([N+](=O)[O-])s1	i	nt	66	i	i	61	72	84
c1ccc(-c2nnc(-c3ccccn3)nc2NC2CCCCC2)cc1	i	i	47	i	i	67	36	63
O=C(CCCc1ccccc1)NCCS(=O)(=O)N1CCN(c2ccccc2F)CC1	i	nt	i	i	i	i	nt	nt
CC1CCN(C(=S)c2cn(Cc3ccccc3F)c3ccccc23)CC1	i	i	43	i	i	42	32	i
O=C(Nc1ccccc1)C1(c2ccccc2)CC1(Cl)Cl (centres undefined)	i	i	i	i	i	i	nt	nt
CS(=O)(=O)N(CC(=O)Nc1ccccc1C(=O)N1CCOCC1)c1cccc([N+](=O)[O-])c1	i	i	i	i	i	i	nt	nt
O=C(c1ccc(F)cc1)C(CN1CCOCC1)c1ccccc1 (centres undefined)	i	i	53	i	i	57	36	64
Cc1cccc[n+]1CCCCCCCCCC[n+]1ccccc1C	i	i	52	i	i	46	70	47
COc1cccc(NC(=O)c2ccccc2Oc2ccccc2)c1	i	i	i	i	i	i	nt	nt
CCOC(=O)c1c(CSc2ccc(CC)cc2)oc2ccc(O)c(CN(C)C)c12	i	i	49	7.6	i	55	58	65
Cn1c(SCc2c(Cl)cccc2Cl)nnc1-c1cccs1	i	i	48.4	i	i	47.5	34.5	33.6
O=C(Oc1c(-c2ccccc2)c(=O)n2c3c(cccc13)CC2)c1ccc(Cl)cc1	i	i	i	i	i	i	nt	nt
O=C(Cc1ccc(Br)c2ccccc12)N/N=C/c1ccccn1	i	i	41	i	i	40	i	32
Cc1cccc(NC(=O)c2cc3n(n2)C(C(F)(F)F)CC(c2ccc4c(c2)OCO4)N3)c1 (centres undefined)	i	i	40.7	i	i	62.2	47.5	59.5
COc1c(S(=O)(=O)n2nc(C)cc2C)ccc(Cl)c1Cl	i	i	49.4	i	i	44.0	44.3	42.2
O=C(/C=C/c1cn(-c2ccccc2)nc1-c1cccnc1)c1ccco1	i	i	57	i	i	48	48	41
C=C1CCC[C@]2(C)C[C@H]3OC(=O)C(CNC(C)(CO)CO)[C@H]3CC12 (some centres undefined)	i	i	50.8	i	i	43.4	51.9	50.2
COc1cc(/C=N/NC(N)=O)c(Br)cc1OCC(=O)Nc1ccccc1C	i	i	i	i	i	i	nt	nt
CN(Cc1ccccc1)C(=S)NC(=O)c1ccc(-c2ccccc2)cc1	i	i	i	i	i	i	nt	nt
C=CCc1ccc(OCCOc2cccc3ccc(C)nc23)c(OC)c1	i	i	42	i	i	52	32	31
COc1cc(OC)cc(-n2nnnc2SCC(=O)N2CCCc3ccccc32)c1	i	i	i	i	i	i	nt	nt
COc1ccc(/C=C(/C(=O)Nc2ccccc2C(=O)NC(C)C)c2ccccc2)cc1	i	i	i	i	i	i	nt	nt
SMILES	NALP3 yeast inh	NALP1 inh	tim10-1 inh	V-ATPase pHluor	tim23-1 inh	TIM10 inh	tim10-1 conf	tim10 confirm
CC(=O)Nc1ccc(S(=O)(=O)n2cnc(C)c2)cc1	i	i	i	i	i	i	nt	nt
S=C(NCCSCc1ccc(Cl)cc1)Nc1ccccc1	i	i	42	i	i	52	34	i
Cc1cc(C(F)(F)F)c2c(C)nn(-c3ccccc3)c2n1	i	nt	i	i	i	i	nt	nt
Cc1cc(C)c(C(=O)/C=C/c2ccc(C(C)C)cc2)c(=O)[nH]1	i	i	49	i	i	43	53	37
CN1CCN(C(=O)CCN2C(=O)/C(=C/c3ccccc3Cl)SC2=S)CC1	i	i	44	i	i	44	i	i
Cc1cccc(NC(=S)NNC(=O)c2cc3c(s2)CCC(C)C3)c1C (centres undefined)	i	i	58.7	i	i	50.6	39.4	32.2
Cc1ccc(NC(=S)c2nc3ccccc3[nH]2)cc1	i	i	i	i	i	i	nt	nt
Cc1ccc(-c2[nH]nc(N)c2N=Nc2ccccc2C)cc1	i	i	56	i	i	45	i	46
NS(=O)(=O)c1ccc(N=Nc2c(O)ccc3ccccc23)cc1	i	i	i	i	i	i	nt	nt
CN1CCN(S(=O)(=O)c2cccc(C(=O)Nc3ccc(Br)cc3Br)c2)CC1	i	i	i	i	i	i	nt	nt
c1ccc(C2Nc3ccccc3-c3nc4ccccc4n32)cc1 (centres undefined)	i	i	40.8	i	i	46.8	i	34.7
Cc1cc(O)c(C(=O)/C=C/c2ccccc2)c(=O)o1	i	i	i	i	i	i	nt	nt
CN(/N=C/c1cc(Cl)cc(Cl)c1O)C(=S)NC(C)(C)C	i	i	i	i	i	i	nt	nt
O=C(Cn1c(C(=O)NCCCN2CCOCC2)cc2sccc21)c1ccccc1	i	i	i	i	i	i	nt	nt
Nc1cc(OC(=O)c2cccs2)nn1S(=O)(=O)c1ccc(F)cc1	i	i	41	i	i	53	31	i
N=c1sccn1CC(=O)Nc1ccccc1Cc1ccccc1	i	i	i	i	i	i	nt	nt
Cc1ccccc1NC(=S)c1ccc2ccccc2n1	i	i	42.6	i	i	40.1	i	37.2
Cc1cc(C)c2c(-n3cccc3)c(C(=O)NNS(=O)(=O)c3ccc(Br)cc3)sc2n1	i	i	41	i	i	41	44	i
O=C(CSc1nc(O)cc(=O)[nH]1)N1c2ccccc2Sc2ccccc21	i	i	i	i	i	i	nt	nt
COc1ccc(-c2csc(NC(=S)NC(=O)/C=C/c3ccccc3)n2)cc1Br	i	i	i	nt	i	i	nt	nt
Cc1noc(C)c1COc1ccccc1C(=O)N(C)Cc1ccc(F)cc1	i	nt	i	i	i	i	nt	nt
CC(C)n1c(CSCc2ccc(Cl)cc2Cl)n[nH]c1=S	i	i	49	i	i	41	i	49

Screening results deposited in PubChem by several laboratories.
